This is an account of results in PubChem BioAssay (NCATS).

Inconclusive results are not listed. Calls of active or inactive are those of the source. The call rests on the fitted dose curve; in most records, active means well fitted cell-killing curve with a large enough effect; inconclusive means small, poorly fitted or top-dose-only effect; inactive means flat fitted curve, though single readings scatter.
Potency means the concentration at half of the fitted maximal effect.

The experiment in a line: qHTS of pediatric cancer cell lines to identify multiple opportunities for drug repurposing: Confirmatory screen for A673 cells (AID 1347110).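 Further: cells exposed to compound for 48 h before the viability read; nearly all actives have a fitted effect of over 65% in size.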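 On activity change, negative = cytotoxicity: plate controls were DMSO neutral control for no effect and bortezomib positive control for full effect.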 The following applies: A673 Ewing sarcoma cell viability; series mostly up to 45.9 µM; activity change, negative = cytotoxicity: at the top concentration. An excerpt: Drug repurposing or repositioning has been offered as a strategy for drug development in oncology programs. This approach has special potential for childhood cancers and other rare or orphan diseases, where the expected return on new drug development has been a disincentive to pharmaceuticals.
In this project we exploit the poly-pharmacology of drugs to discover new indications via phenotypic screening of a panel of 19 well-characterized cell lines derived from solid tumors seen in children and adolescents. The goal is to identify approved drugs with previously unrecognized anticancer properties that has the potential to reveal new mechanisms and biological processes involved in carcinogenesis or drug resistance. We employed a titration-based paradigm (quantitative high-throughput screening or qHTS), where all compounds were tested at multiple concentrations for their effect on cell viability. Concentration-response curves (CRCs) were derived directly from the primary screen, and both potency and efficacy values were used to identify compounds with robust bioactivity profiles. We screened the NIH Chemical Genomics Center (NCGC) Pharmaceutical Collection (NPC) and Mechanism Interrogation Plate (MIPE) small molecule collections of approved and investigational compounds against these cell lines; and measured metabolically active cells after 48 hours of compound treatment as a proxy for cell viability.
Assay Submitter: Nathalia J. Martinez, National Center for Advancing Translational Sciences, National Institutes of Health, Rockville, MD, USA; email: natalia.martinez@nih.gov.
[1] Shen, M et al. Quantitative high-throughput phenotypic screening of pediatric cancer cell lines identifies multiple opportunities for drug repurposing. Oncotarget 2017 Dec 19;9(4):4758-4772. PMID 29435139.
The cells were obtained from University of North Carolina (UNC), Pediatric Preclinical Testing Program (PPT), and Coriell Institute (CI).
qHTS cell viability assay:
Cells were assayed in growth media at a density of 500-1,000 cells/well. Five microliters of cells were dispensed into 1,536-well, white, solid-bottom, TC-treated plates (Greiner Bio One) using a multidrop dispenser and incubated at 37 degrees C, 5% CO2, under a humidified atmosphere for 5 hours. Twenty-three nanoliters of compounds and controls (neutral control DMSO or positive control bortezomib at final concentration of 2.3 uM) were subsequently transferred by Kalypsys pintool. For primary screens, the MIPE collection was tested at 11-point dilutions (final concentrations range from 0.78 nM to 46 µM) and the NPC collection at 8-point dilutions (final concentrations range from 0.59 nM to 46 µM). Compounds tested in follow-up screens were assayed at 11-point dilutions. Cells were incubated for 48 hours, followed by addition of 3 uL of CellTiter-Glo (Promega). After a 15min incubation at room temperature, samples were analyzed for luminescence intensity using a ViewLux High-throughput CCD imager equipped with clear filters.
On the technique in general: Quantitative high-throughput screening tests each substance at several concentrations.
Take `CN1CCN(CCCN2c3ccccc3Sc3ccc(C(F)(F)F)cc32)CC1`: the Potency was 26100 nM (active).

For `COCC(=O)NCC=Cc1ccc2ncnc(Nc3ccc(Oc4ccc(C)nc4)c(C)c3)c2c1`, the Potency is 23300 nM (active). Regarding `CNCc1ccc(-c2[nH]c3cc(F)cc4c3c2CCNC4=O)cc1`, the Potency was 147 nM (active). In the case of `NCCCC(N)(C(=O)O)C(F)F` (stereo unspecified), the “activity change, negative = cytotoxicity” value is 3.99% (inactive).

Turning to `Cc1c(CN2CCN(C(=O)C(C)C)CC2)sc2c(N3CCOCC3)nc(-c3cnc(N)nc3)nc12`, the Potency was 1470 nM (active).

In the case of `OC(CN1CCC(Cc2ccc(F)cc2)CC1)c1ccc(Cl)cc1` (stereo unspecified), the Potency is 3690 nM (active). Turning to `CCOc1cc(N2CCC(O)CC2)ccc1Nc1ncc2c(n1)N(C)c1ccccc1C(=O)N2C`, the Potency is 46.5 nM (active). `Cc1c(C)c2c(c(C)c1O)CCC(C)(COc1ccc(CC3SC(=O)NC3=O)cc1)O2` (stereo unspecified): the “activity change, negative = cytotoxicity” value is -3.77% (inactive). On to `CCCS(=O)(=O)Nc1ccc(F)c(C(=O)c2c[nH]c3ncc(-c4ccc(Cl)cc4)cc23)c1F`, for which the Potency is 16500 nM (active). Take `Nc1nc2ccc(OC(F)(F)F)cc2s1`: the Potency is 18500 nM (active). For the molecule `Nc1nc2[nH]cc(CCc3ccc(C(=O)N[C@@H](CCC(=O)O)C(=O)O)cc3)c2c(=O)[nH]1`, the Potency is 2330 nM (active).

Turning to `OC[C@H](Cc1ccccc1)Nc1nc(Oc2ccc3c(c2)CCC3)nc2c1ncn2Cc1ccc(-c2ccccc2)cc1`, the Potency is 4650 nM (active). Take `C[C@]1(c2nc3c(C(N)=O)cccc3[nH]2)CCCN1`: the “activity change, negative = cytotoxicity” value was -1.78% (inactive). Regarding `CCN(CC)CCCC(C)Nc1ccnc2cc(Cl)ccc12` (stereo unspecified), the “activity change, negative = cytotoxicity” value is -3.93% (inactive). In the case of `CC(C=CC1=C(C)CCCC1(C)C)=CC=CC(C)=CC(=O)O`, the “activity change, negative = cytotoxicity” value is 8.81% (inactive). In the case of `COc1ccc(-c2ccc3c(N4CCOCC4)nc(N4C[C@@H](C)O[C@@H](C)C4)nc3n2)cc1CO`, the Potency was 293 nM (active). Take `CCC(C)(C)C(=O)O[C@H]1C[C@@H](C)C=C2C=C[C@H](C)[C@H](CC[C@@H]3C[C@@H](O)CC(=O)O3)[C@H]21`: the Potency is 5220 nM (active). On to `CCC(C)n1ncn(-c2ccc(N3CCN(c4ccc(OC[C@H]5CO[C@](Cn6cncn6)(c6ccc(Cl)cc6Cl)O5)cc4)CC3)cc2)c1=O` (stereo partly specified), for which the “activity change, negative = cytotoxicity” value is -17.1% (inactive). Regarding `NC(N)=NC(=O)c1nc(Cl)c(N)nc1N`, the Potency is 1170 nM (active). As to `O=NN(CCCl)C(=O)NCCCl`, the Potency was 16500 nM (active). Turning to `O=C(c1cc(Cc2n[nH]c(=O)c3ccccc23)ccc1F)N1CCN(C(=O)C2CC2)CC1`, the Potency was 104 nM (active). For the molecule `O=C(NOC[C@H](O)CO)c1ccc(F)c(F)c1Nc1ccc(I)cc1F`, the “activity change, negative = cytotoxicity” value was -4.69% (inactive).

As to `CS(=O)(=O)c1ccc(C(=O)Nc2ccc(Cl)c(-c3ccccn3)c2)c(Cl)c1`, the “activity change, negative = cytotoxicity” value is 10.5% (inactive). Regarding `Cc1cn[nH]c1`, the “activity change, negative = cytotoxicity” value was -12.6% (inactive). As for `CO[C@@H]1[C@H](N(C)C(=O)c2ccccc2)C[C@H]2O[C@]1(C)n1c3ccccc3c3c4c(c5c6ccccc6n2c5c31)C(=O)NC4`, the “activity change, negative = cytotoxicity” value is 20.2% (inactive).

As to `CCOc1ccn(-c2ccc(F)cc2)c(=O)c1C(=O)Nc1ccc(Oc2ccnc(N)c2Cl)c(F)c1`, the Potency was 13100 nM (active). Same read-out and setting: the same measure for `Cn1cnc([N+](=O)[O-])c1Sc1ncnc2nc[nH]c12`: 1890 nM (active). `COc1ccc(-c2oc3cc(OC)ccc3c2C(=O)c2ccc(C#N)cc2)cc1`: the “activity change, negative = cytotoxicity” value is 9.4% (inactive). On the same count and under the same terms, the same measure for `Cn1cnc2c(F)c(Nc3ccc(Br)cc3Cl)c(C(=O)NOCCO)cc21`: -13.4% (inactive).

Regarding `Oc1cccc(-c2nc(N3CCOCC3)c3oc4ncccc4c3n2)c1`, the Potency was 1850 nM (active).

Consider `COc1ccc(-c2ccc3c(N4CCOC[C@H]4C)nc(N4CCOC[C@H]4C)nc3n2)cc1CO`, for which the Potency is 117 nM (active).
